# The sample as a whole holds a higher share of the strongest signals than the screen did.
# Key:
# Experiment in all cases: glycan array binding signal (z-score within array); higher = stronger binding
# Conditions in all cases: glycan notation: IUPAC condensed, linker removed
# [1] = target: Fuc(a1-2)Gal(b1-3)GlcNAc6S
# Summary of the method: (§1)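 From the Consortium for Functional Glycomics database, 3228 arrays were curated, keeping only those whose protein sequence was available. Binding is given as a within-array Z-score averaged across arrays sharing a protein sequence and across linkers. Negative Z-scores can be read as non-binding.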
# [2] = target: Fuc(a1-2)Gal(b1-3)[Fuc(a1-4)]GlcNAc(b1-3)[Fuc(a1-3)[Gal(b1-4)]GlcNAc(b1-6)]Gal(b1-4)Glc
# Summary of the method: as §1
# [3] = target: Fuc(a1-2)Gal(b1-4)GlcNAc(b1-3)Gal(b1-4)GlcNAc(b1-2)Man(a1-3)[Fuc(a1-2)Gal(b1-4)GlcNAc(b1-3)Gal(b1-4)GlcNAc(b1-2)Man(a1-6)]Man(b1-4)GlcNAc(b1-4)GlcNAc
# Summary of the method: as §1
# [4] = target: Fuc(a1-2)Gal(b1-4)[Fuc(a1-3)]GlcNAc
# Summary of the method: as §1
# [5] = target: Fuc(a1-2)Gal6S(b1-3)GlcNAc
# Summary of the method: as §1
# [6] = target: Fuc(a1-2)[Gal(a1-3)]Gal(b1-3)GlcNAc(b1-2)Man(a1-3)[Fuc(a1-2)[Gal(a1-3)]Gal(b1-3)GlcNAc(b1-2)Man(a1-6)]Man(b1-4)GlcNAc(b1-4)[Fuc(a1-6)]GlcNAc
# Summary of the method: as §1
# [7] = target: Fuc(a1-2)[GalNAc(a1-3)]Gal(b1-4)[Fuc(a1-3)]GlcNAc(b1-3)GalNAc
# Summary of the method: as §1
# [8] = target: Fuc(a1-2)[GalNAc(b1-3)]Gal
# Summary of the method: as §1
# [9] = target: Fuc(a1-3)[Gal(b1-4)]GlcNAc(b1-2)Man
# Summary of the method: as §1
# [10] = target: Fuc(a1-3)[GalNAc(b1-4)]GlcNAc
# Summary of the method: as §1
# [11] = target: Fuc(a1-3)[GalNAc(b1-4)]GlcNAc6S
# Summary of the method: as §1
# Fuc(a1-4)GlcNAc = target: Fuc(a1-4)GlcNAc
# Summary of the method: as §1
# [12] = target: Gal(a1-3)Gal(b1-4)GlcNAc(b1-2)Man(a1-3)[Gal(a1-3)Gal(b1-4)GlcNAc(b1-2)Man(a1-6)]Man(b1-4)GlcNAc(b1-4)GlcNAc
# Summary of the method: as §1
# [13] = target: Gal(a1-3)Gal(b1-4)[Fuc(a1-3)]GlcNAc(b1-2)Man(a1-3)[Gal(a1-3)Gal(b1-4)[Fuc(a1-3)]GlcNAc(b1-2)Man(a1-6)]Man(b1-4)GlcNAc(b1-4)GlcNAc
# Summary of the method: as §1
# Gal(a1-3)GalNAc = target: Gal(a1-3)GalNAc
# Summary of the method: as §1
# [14] = target: Gal(b1-3)GlcNAc(b1-3)Gal(b1-4)Glc
# Summary of the method: as §1
# [15] = target: Gal(b1-3)GlcNAc(b1-3)Gal(b1-4)GlcNAc
# Summary of the method: as §1
# [16] = target: Gal(b1-3)GlcNAc(b1-3)Gal(b1-4)GlcNAc(b1-2)[Gal(b1-3)GlcNAc(b1-3)Gal(b1-4)GlcNAc(b1-6)]Man(a1-6)[Gal(b1-3)GlcNAc(b1-3)Gal(b1-4)GlcNAc(b1-2)Man(a1-3)]Man(b1-4)GlcNAc(b1-4)[Fuc(a1-6)]GlcNAc
# Summary of the method: as §1
# [17] = target: Gal(b1-3)[Fuc(a1-4)]GlcNAc(b1-6)GalNAc
# Summary of the method: as §1
# [18] = target: Gal(b1-4)GlcNAc(b1-2)[Gal(b1-4)GlcNAc(b1-4)]Man(a1-3)[Gal(b1-4)GlcNAc(b1-2)[Gal(b1-4)GlcNAc(b1-6)]Man(a1-6)]Man(b1-4)GlcNAc(b1-4)GlcNAc
# Summary of the method: as §1
# [19] = target: Gal(b1-4)GlcNAc(b1-3)Gal(b1-3)GlcNAc
# Summary of the method: as §1
# [20] = target: Gal(b1-4)GlcNAc(b1-3)Gal(b1-4)Glc
# Summary of the method: as §1
# [21] = target: Gal(b1-4)GlcNAc(b1-3)Gal(b1-4)GlcNAc(b1-3)Gal(b1-4)GlcNAc
# Summary of the method: as §1
# Gal3S(b1-3)GlcNAc = target: Gal3S(b1-3)GlcNAc
# Summary of the method: as §1
# Gal3S(b1-4)GlcNAc = target: Gal3S(b1-4)GlcNAc
# Summary of the method: as §1
# [22] = target: Gal3S(b1-4)[Fuc(a1-3)]GlcNAc
# Summary of the method: as §1
# Gal4S(b1-4)GlcNAc = target: Gal4S(b1-4)GlcNAc
# Summary of the method: as §1
# GalNAc(b1-4)GlcNAc = target: GalNAc(b1-4)GlcNAc
# Summary of the method: as §1
# [23] = target: GlcNAc(a1-4)Gal(b1-3)GlcNAc
# Summary of the method: as §1
# [24] = target: GlcNAc(a1-6)Gal(b1-4)GlcNAc
# Summary of the method: as §1
binder,measurement,setting,value
"EPL1 (Trichoderma atroviride), A0PCX2 (protein) MQLSNLFKLALFTAAVSADTVSYDTGYDDASRSLTVVSCSDGTNGLITRYHWQTQGQIPRFPYIGGAQAVAGWNSPNCGTCWKLTYSGKTIYVLAIDHTAAGFNIGLDAMNALTNGNAVALGRVSATASQVAVSNCGL",glycan array binding signal (z-score),[1],-0.466
same,glycan array binding signal (z-score),[2],-0.315
same,glycan array binding signal (z-score),[3],-0.05
same,glycan array binding signal (z-score),[4],0.212
same,glycan array binding signal (z-score),[5],-0.249
same,glycan array binding signal (z-score),[6],0.105
same,glycan array binding signal (z-score),[7],21.1
same,glycan array binding signal (z-score),[8],-0.54
same,glycan array binding signal (z-score),[9],0.185
same,glycan array binding signal (z-score),[10],0.203
same,glycan array binding signal (z-score),[11],-0.245
same,glycan array binding signal (z-score),Fuc(a1-4)GlcNAc,3.1
same,glycan array binding signal (z-score),[12],0.847
same,glycan array binding signal (z-score),[13],0.929
same,glycan array binding signal (z-score),Gal(a1-3)GalNAc,-0.034
same,glycan array binding signal (z-score),[14],1.82
same,glycan array binding signal (z-score),[15],-0.163
same,glycan array binding signal (z-score),[16],0.678
same,glycan array binding signal (z-score),[17],-0.249
same,glycan array binding signal (z-score),[18],0.128
same,glycan array binding signal (z-score),[19],-0.08
same,glycan array binding signal (z-score),[20],-0.362
same,glycan array binding signal (z-score),[21],0.071
same,glycan array binding signal (z-score),Gal3S(b1-3)GlcNAc,0.668
same,glycan array binding signal (z-score),Gal3S(b1-4)GlcNAc,0.311
same,glycan array binding signal (z-score),[22],-0.154
same,glycan array binding signal (z-score),Gal4S(b1-4)GlcNAc,0.422
same,glycan array binding signal (z-score),GalNAc(b1-4)GlcNAc,1.34
same,glycan array binding signal (z-score),[23],0.056
same,glycan array binding signal (z-score),[24],-0.234

# From the supplement of paper PMC8728848
